According to PubChem BioAssay (Tox21):
Inconclusive results are not listed. Values without a mark were called inactive. Activity calls are given as the source filed them. The call rests on the fitted dose curve; in most records, active means well fitted cell-killing curve with a large enough effect in the repeat runs; inconclusive means weak or mixed curves, or effect the other way; inactive means flat fitted curve, though single readings scatter.

assay: qHTS RealTime-Glo MT Cell Viability Assay in HEK293 cells - 0 hour (AID 1224880); settings: RealTime-Glo luminescence; series mostly up to 76.8 µM; activity change, negative = cytotoxicity: at the top concentration; further: nearly all actives have a fitted effect of over 45% in size; on activity change, negative = cytotoxicity: top concentration of the series differs between compounds
Excerpt: U.S. Tox21 Program National Center for Advancing Translational Sciences [NCATS] NIH Chemical Genomics Center [NCGC] U.S. Environmental Protection Agency [EPA] National Institutes of Environmental Health Sciences [NIEHS] National Toxicology Program [NTP] U.S. Food and Drug Administration [FDA] Tox21 Assay Overview: Measure of cell viability is critical in the cell-base assay. Analysis of cell viability is necessary for the characterization of cell responses to cytotoxic drugs and environmental stress. A RealTime-Glo MT Cell Viability Assay to monitor cell viability in real time of continues cell culture during 40 hours of compound treatment was used to screen Tox21 10K library compounds in Hek293 cells. The RealTime-Glo MT Cell Viability Assay is a nonlytic, homogeneous, bioluminescent method to measure cell viability in real time using a simple, plate-based method. The assay involves adding NanoLuc luciferase and a cell-permeant prosubstrate to cells in culture. Viable cells reduce the proprietary prosubstrate to generate a substrate for NanoLuc luciferase. This substrate diffuses from cells into the surrounding culture medium, where it is rapidly used by the NanoLuc Enzyme to produce a luminescent signal. The signal correlates with the number of viable cells, making the assay well suited for cytotoxicity studies.
Tox21 Assay Protocol Summary: The mixture of Hek293 cell suspension and reagents were dispensed at 600cells/6 ul/well in 1536-well tissue culture treated black solid bottom plates using a Multidrop dispenser. After the assay plates were incubated at a 37 C/5% CO2 incubator for 5 hours, 23 nL of compounds dissolved in DMSO, positive and negative controls was transferred to the assay plate by a pintool work station. The plates were incubated at 37 C for 40 hours. The luminescence intensity were measured at 0h, 8h, 16h, 24h, 32h and 40h time points using ViewLux plate reader during compound treatment.
On the % scale 0 is the no-effect control and ±100 the full control effect; potency means the concentration at half of the fitted maximal effect.

Row | SMILES | activity change, negative = cytotoxicity | Potency
1 | CCC(=O)CC(C)CC (stereo not given) | 6.1% [at 0.29 µM] | –
2 | CCC1(c2cnc[nH]2)Cc2ccccc2C1 | 11.2% [at 35.3 µM] | –
3 | O=C1NCN(c2ccccc2)C12CCN(CCCC(c1ccc(F)cc1)c1ccc(F)cc1)CC2 | -6.83% [at 35.3 µM] | –
4 | CCCCCCCCCC(=O)N(C)C | -0.0959% | –
5 | CCOC(/C=C(\C)CCC=C(C)C)OCC | -9.64% | –
6 | O=C[C@H](O)[C@H](O)[C@H](O)CO | 6.66% | –
7 | OCCN1CN(CCO)CN(CCO)C1 | 6.27% | –
8 | O=C(c1ccccc1)c1cc(Cl)ccc1O | -6.42% | –
9 | CCCCCCCCCCCC(=O)N(CC)CC | -3.94% | –
10 | CCc1c(C(=O)O)c(=O)cnn1-c1ccc(Cl)cc1 | -2.12% | –
11 | Cc1cccc(C)c1NC(=O)CN1CCN(CCCC(c2ccc(F)cc2)c2ccc(F)cc2)CC1 | -0.847% [at 35.3 µM] | –
12 | CN1CCN(C2Cc3ccccc3Sc3ccc(Cl)cc32)CC1 (stereo not given) | 15.1% [at 35.3 µM] | –
13 | CCOC(=O)COc1ccc(C)cc1 | 14.8% | –
14 | CO[Si](CCCNCCNCCN)(OC)OC | -1.13% | –
15 | O=S(=O)(O)CCCN1CCOCC1 | 3.37% | –
16 | CC(C)c1ccccc1N | 6.4% | –
17 | CCCCCCCCC(C)=O | 4.66% | –
18 | C[C@H]1O[C@@H](O[C@H]2[C@@H](O)C[C@H](O[C@H]3[C@@H](O)C[C@H](O[C@H]4CC[C@@]5(C)[C@H](CC[C@@H]6[C@@H]5C[C@@H](O)[C@]5(C)[C@@H](C7=CC(=O)OC7)CC[C@]65O)C4)O[C@@H]3C)O[C@@H]2C)C[C@H](O)[C@@H]1O | – | inactive
19 | C=CC(=O)OCCOCC(CC)(COCCOC(=O)C=C)COCCOC(=O)C=C | 2.86% | –
20 | O=C(O)Cc1ccc(OCCNC[C@H](O)c2ccccc2)cc1 | 0.604% [at 35.3 µM] | –

Row | SMILES | activity change, negative = cytotoxicity | Potency
21 | CCOC(=O)CC(C)O (stereo not given) | 15.1% | –
22 | CC(C)(C)CC(C)(C)c1ccccc1O | 1.24% | –
23 | CC(C)(C)c1cc(CCC(=O)NCCCCCCNC(=O)CCc2cc(C(C)(C)C)c(O)c(C(C)(C)C)c2)cc(C(C)(C)C)c1O | -20.6% | –
24 | CC(=O)Nc1ccc(O)cc1 | – | inactive
25 | CCN(CC)c1ccc(N)cc1 | -21.6% | –
26 | CCC(C)c1ccccc1 (stereo not given) | 11.9% | –
27 | C1CC(COCC2CO2)CCC1COCC1CO1 (stereo not given) | -7.41% | –
28 | Cc1cccc(N(C)C)c1 | 8.46% | –
29 | CCC(C)c1cc([N+](=O)[O-])cc([N+](=O)[O-])c1OC(=O)OC(C)C (stereo not given) | -3.65% | –
30 | O[C@@H](c1cc(C(F)(F)F)nc2c(C(F)(F)F)cccc12)[C@H]1CCCCN1 | 16% [at 35.3 µM] | –
31 | Oc1c(Br)cc(Br)c2cccnc12 | 0.888% [at 35.3 µM] | –
32 | NC1(c2ccc(-c3nc4ccn5c(=O)[nH]nc5c4cc3-c3ccccc3)cc2)CCC1 | 8.99% [at 35.3 µM] | –
33 | CCOC(=O)C1=C(C)NC(C)=C(C(=O)OCC)C1c1ccccc1/C=C/C(=O)OC(C)(C)C | – | 3.79 µM (active)
34 | CC(C)CCOCCC(C)C | 7.78% | –
35 | CNC(=O)c1cc(Oc2ccc(NC(=O)Nc3ccc(Cl)c(C(F)(F)F)c3)cc2)ccn1 | -4.89% [at 35.3 µM] | –
36 | Cn1cccc1 | -0.231% | –
37 | CC(C)N=C(N)/N=C(\N)Nc1ccc(Cl)cc1 | -4.27% [at 35.3 µM] | –
38 | CC(C)(c1cc(Br)c(O)c(Br)c1)c1cc(Br)c(O)c(Br)c1 | – | inactive
39 | COC(=O)[C@]1(C)CCC[C@@]2(C)[C@H]1CC=C1C=C(C(C)C)CC[C@@H]12 | -1.58% | –
40 | COc1cccc(OC)c1O | 12.1% | –
